# FadD28 binding: blocks FadD28 binding to the bisubstrate probe; fluorescence polarization; inhibition, % at 12.5 µM; actives 0.22% (n = 360,000); in the data active means inhibition above about 8.5%, passing the limit was not always enough
# Mtb BioA inh: inhibitors of Mycobacterium tuberculosis BioA enzyme; purified M. tuberculosis BioA enzyme, plate reader; inhibition, % at 9.99 µM; actives 0.096% (n = 360,000); in the data active means inhibition above about 40%
# Yp Topo-I inh: blocks Yersinia pestis topoisomerase I activity | Y. pestis Topo-I cleavage product accumulation, plate reader | activity, % at 10 µM | actives 0.064% (n = 360,000); in the data active means activity above about 50%, passing the limit was not always enough
# TcdB inh: TcdB glycohydrolase inhibition | P18177 | TcdB glycohydrolase enzymatic assay, plate reader | inhibition, % at 9.99 µM | actives 0.24% (n = 350,000) | AID 652162; in the data active means inhibition above about 10%
# Vc quorum ag: induces V. cholerae light production without autoinducers; AID 588436; actives 0.16% (n = 350,000); activation, % at 18.7 µM; V. cholerae BH1578 lux reporter, luminescence, 6 h; in the data active means activation mostly above about 9.7%, no sharp cut-off
# An asterisk follows results filed as active; i = inactive; . = no result shown. Shown are actives, neighbours in structure and some others; about 0.61% of the full set was active somewhere.
SMILES,FadD28 binding,Mtb BioA inh,Yp Topo-I inh,TcdB inh,Vc quorum ag
C[C@@H]1CN([C@@H](C)CO)C(=O)c2cc(NC(=O)CCC(F)(F)F)ccc2O[C@@H](C)CCCCO[C@@H]1CN(C)Cc1ccc(C(=O)O)cc1,.,-1,.,1,.
O=C(NNC(=O)c1ccc([N+](=O)[O-])cc1)c1ccc(NS(=O)(=O)c2cccs2)cc1,19*,0,-1,0,0
Cc1ccc(OCc2cc(C(=O)N3CCc4sccc4C3)no2)cc1C,1,-1,54*,0,-1
COc1ccc(C(=O)Nc2cc(Cl)ccc2OC(=O)c2ccc(OC)cc2)cc1,-2,-2,1,.,i
COc1ccc(NC(=O)c2cc(S(=O)(=O)N3CCc4ccccc43)cn2C)cc1OC,1,0,30,16*,-1
O=C(c1cn(-c2ccccc2)nc1-c1ccncc1)n1nnc2ccccc21,-1,1,5,100*,2
CC(C)CN(C(=O)COC(=O)c1c2c(nc3ccccc13)CCC2)c1c(N)n(Cc2ccccc2)c(=O)[nH]c1=O,-2,0,60*,1,i
CCOC(=O)C1CCCN(C(=O)c2ccc(-c3ccc([N+](=O)[O-])cc3)o2)C1 (stereo not given),-2,.,1,-1,-2
Cc1cc(C(=O)Nc2ncc(C)s2)c2ccccc2n1,-3,.,-1,10*,i
COc1ccc(CNC(=O)c2cc3c(s2)CN(Cc2ccccc2)C3)cc1,-3,.,-4,10*,i
CO[C@@H]1CN(C)C(=O)c2cc(NS(C)(=O)=O)ccc2OC[C@@H](C)N(CCC(F)(F)F)C[C@@H]1C,.,-1,.,.,.
COC(=O)c1ccc(NC(=S)NC2c3ccccc3CC2O)cc1 (stereo not given),22*,.,5,2,0
O=C(C[C@H]1C=C[C@H](NC(=O)C2CCOCC2)[C@H](CO)O1)NCC1CC1,.,1,.,1,.
CNC[C@@H]1Oc2ncc(-c3ccc(OC)cc3)cc2C(=O)N([C@@H](C)CO)C[C@H]1C,.,0,.,0,.
CC1CC(=O)N(c2ccc(NCCc3ccc(O)cc3)c([N+](=O)[O-])c2)C1=O (stereo not given),0,4,-2,12*,0
O=C(O)c1nn(Cc2ncc(-c3cccc(Cl)c3)o2)c(=O)c2ccccc12,-3,-1,52*,0,-6
CCS(=O)(=O)c1ncc(Cl)c(C(=O)Nc2ccc(S(=O)(=O)N3CCC(C)CC3)cc2)n1,8.9*,-4,25,0,i
O=C(C[C@H]1C[C@H]2c3cc(NC(=O)c4cccnc4)ccc3O[C@H]2[C@H](CO)O1)NCc1cccc(F)c1,.,9,.,-1,.
Cc1ccc2nc(-c3ccc(SCC(=O)O)nc3)[nH]c2c1,-7,0,55*,.,i
Cc1ccc(S(=O)(=O)N(C)C[C@@H]2Oc3c(NC(=O)c4cnccn4)cccc3C(=O)N([C@H](C)CO)C[C@H]2C)cc1,.,4,.,-1,.
CCc1cccc2c(C(=O)COC(=O)c3ccc(O)cc3)c[nH]c12,34*,0,-7,1,0
C=CCn1c(SCCN2C(=O)c3ccccc3C2=O)nc2scc(-c3ccc(F)cc3)c2c1=O,-1,.,6,1,1
C[C@@H](NCCc1ccc(O)cc1)[C@@H](O)c1ccc(O)cc1,-1,1,-3,0,-1
CCNC(=O)C[C@H]1CC[C@@H]2[C@@H](COc3ccc(NC(=O)c4cccc(OC)c4)cc3C(=O)N2C)O1,.,1,.,10*,.
C/C=C/c1ccc([C@@H]2[C@H](CO)N(C(=O)CN(C)C)C23CN(C(=O)C2CCCC2)C3)cc1,.,.,.,-2,.
SMILES,FadD28 binding,Mtb BioA inh,Yp Topo-I inh,TcdB inh,Vc quorum ag
Cc1ccc(OCC(=O)NCCC2=CCCCC2)cc1,-2,1,-6,.,2
Cc1ccc(F)cc1S(=O)(=O)N[C@@H]1CCN(C(=O)c2ccc(OC(C)C)cc2)C1,.,0,.,-1,.
O=C(Nc1ccc(F)cc1)N1CC(=O)N2[C@H](CO)[C@H](c3ccc(Br)cc3)[C@H]2C1,.,.,.,1,.
COc1ccc(CCNc2ccc(C(CC(N)=O)NC(=O)c3ccccc3)cc2[N+](=O)[O-])cc1 (stereo not given),-1,-2,9,.,-1
CCOC(=O)N1CCN(C(=S)NC(=O)c2ccc(F)c(F)c2)CC1,0,.,2,11*,i
CC(=O)N1[C@@H](CO)[C@@H](c2ccc(C3=CCCC3)cc2)C12CN(C(=O)NC(C)C)C2,.,.,.,-1,.
ClCC(CNCc1ccccc1)c1ccccc1 (stereo not given),-2,-2,8,12*,i

# Compound activity deposited in PubChem BioAssay by Broad Institute.
